Source: PubChem BioAssay AID1159580 (chemical genetic matrix, 2015)
In all, about 5,500 compounds went through this assay and about 2,000 (36%) were called active. Inconclusive results (about 18%) are left out. No stated cut-off is given here; in the data, active means normalized growth mostly below about 0.91 (no sharp cut-off); inconclusive means no clear call, values can overlap the other calls; inactive means mostly above about 0.92. The list shows a part of the results.

Assay: chemical genetic growth profiling, strain panel (AID 1159580);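 further: tested at 20 µM; growth read once vehicle control cultures reached saturation at 30 °C; 1 = growth at the plate median or of vehicle wells; lower values mean less growth of the strain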
Details: growth OD

Measured: normalized growth

C[C@H]1O[C@@H](O[C@H]2[C@@H](O)C[C@H](O[C@H]3[C@@H](O)C[C@H](O[C@H]4CC[C@]5(C)C6C[C@@H](O)[C@]7(C)[C@@H](C8=CC(=O)OC8)CC[C@]7(O)C6CC[C@@H]5C4)O[C@@H]3C)O[C@@H]2C)C[C@H](O)[C@@H]1O (some centres undefined)
inactive: S. cerevisiae deletion strains, locus YJR043C, strain POL32, active compounds read low 1.01 | S. cerevisiae deletion strains, locus YJR066W, strain TOR1, active compounds read low 0.966 | S. cerevisiae deletion strains, locus YKL009W, strain mrt4, active compounds read low 0.969 | S. cerevisiae deletion strains, locus YKL068W, active compounds read low 0.986 | S. cerevisiae deletion strains, locus YKL085W, strain MDH1 (second series), active compounds read low 0.991 | S. cerevisiae deletion strains, locus YKL085W, strain MDH1, active compounds read low 0.991 | S. cerevisiae deletion strains, locus YKL160W, strain elf1, active compounds read low 0.93 | S. cerevisiae deletion strains, locus YKR001C, strain vps1, active compounds read low 0.971 | S. cerevisiae deletion strains, locus YKR026C, strain gcn3, active compounds read low 1 | S. cerevisiae deletion strains, locus YKR091W, strain srl3, active compounds read low 0.984 | S. cerevisiae deletion strains, locus YLL001W, strain dnm1, active compounds read low 0.921 | S. cerevisiae deletion strains, locus YLL026W, active compounds read low 0.999 | S. cerevisiae deletion strains, locus YLL041C, strain sdh2, active compounds read low 1 | S. cerevisiae deletion strains, locus YLR027C, strain aat2, active compounds read low 1.03 | S. cerevisiae deletion strains, locus YLR039C, strain RIC1, active compounds read low 0.973 | S. cerevisiae deletion strains, locus YLR058C, strain SHM2, active compounds read low 1 | S. cerevisiae deletion strains, locus YLR102C, strain apc9, active compounds read low 0.977 | S. cerevisiae deletion strains, locus YLR113W, strain HOG1, active compounds read low 1.09 | S. cerevisiae deletion strains, locus YLR221C, strain rsa3, active compounds read low 1.01 | S. cerevisiae deletion strains, locus YLR258W, strain gsy2, active compounds read low 1.01 | S. cerevisiae deletion strains, locus YLR262C, strain YPT6 (second series), active compounds read low 0.956 | S. cerevisiae deletion strains, locus YLR262C, strain YPT6, active compounds read low 0.984 | S. cerevisiae deletion strains, locus YLR268W, strain sec22, active compounds read low 0.959 | S. cerevisiae deletion strains, locus YLR320W, strain mms22, active compounds read low 0.969 | S. cerevisiae deletion strains, locus YLR330W, strain CHS5, active compounds read low 0.983 | S. cerevisiae deletion strains, locus YLR342W, strain FKS1 (second series), active compounds read low 1.02 | S. cerevisiae deletion strains, locus YLR342W, strain FKS1, active compounds read low 0.983 | S. cerevisiae deletion strains, locus YLR357W, strain rsc2, active compounds read low 0.999 | S. cerevisiae deletion strains, locus YLR370C, strain arc18, active compounds read low 0.994 | S. cerevisiae deletion strains, locus YLR371W, strain rom2, active compounds read low 0.997 | S. cerevisiae deletion strains, locus YLR384C, strain iki3, active compounds read low 1 | S. cerevisiae deletion strains, locus YLR418C, strain cdc73, active compounds read low 1.01 | S. cerevisiae deletion strains, locus YML016C, strain PPZ1, active compounds read low 0.998 | S. cerevisiae deletion strains, locus YML032C, strain rad52, active compounds read low 0.988 | S. cerevisiae deletion strains, locus YML120C, strain ndi1, active compounds read low 0.946 | S. cerevisiae deletion strains, locus YML124C, strain tub3, active compounds read low 0.992 | S. cerevisiae deletion strains, locus YMR058W, strain fet3, active compounds read low 0.984 | S. cerevisiae deletion strains, locus YMR078C, strain ctf18, active compounds read low 0.981 | S. cerevisiae deletion strains, locus YMR125W, strain sto1, active compounds read low 0.925 | S. cerevisiae deletion strains, locus YMR129W, active compounds read low 0.996 | S. cerevisiae deletion strains, locus YMR205C, strain PFK2, active compounds read low 0.942 | S. cerevisiae deletion strains, locus YMR223W, strain ubp8, active compounds read low 0.993 | S. cerevisiae deletion strains, locus YMR231W, strain pep5, active compounds read low 0.998 | S. cerevisiae deletion strains, locus YMR307W, strain GAS1, active compounds read low 1.09 | S. cerevisiae deletion strains, locus YNL067W, strain RPL9B, active compounds read low 1.03 | S. cerevisiae deletion strains, locus YNL071W, strain lat1, active compounds read low 1 | S. cerevisiae deletion strains, locus YNL128W, strain TEP1, active compounds read low 0.977 | S. cerevisiae deletion strains, locus YNL183C, strain NPR1, active compounds read low 0.985 | S. cerevisiae deletion strains, locus YNL209W, strain ssb2, active compounds read low 0.995 | S. cerevisiae deletion strains, locus YNL233W, strain BNI4, active compounds read low 1.01 | S. cerevisiae deletion strains, locus YNL248C, strain rpa49, active compounds read low 0.973 | S. cerevisiae deletion strains, locus YNL250W, strain rad50, active compounds read low 0.974 | S. cerevisiae deletion strains, locus YNL271C, strain bni1, active compounds read low 0.996 | S. cerevisiae deletion strains, locus YNL298W, strain CLA4, active compounds read low 0.986 | S. cerevisiae deletion strains, locus YNL307C, strain MCK1, active compounds read low 0.988 | S. cerevisiae deletion strains, locus YNL322C, strain KRE1 (second series), active compounds read low 0.995 | S. cerevisiae deletion strains, locus YNL322C, strain KRE1, active compounds read low 0.996 | S. cerevisiae deletion strains, locus YNR049C, strain mso1, active compounds read low 0.986 | S. cerevisiae deletion strains, locus YNR052C, strain pop2, active compounds read low 0.993 | S. cerevisiae deletion strains, locus YOL006C, strain TOP1, active compounds read low 0.959 | S. cerevisiae deletion strains, locus YOL012C, strain htz1 0.951 | S. cerevisiae deletion strains, locus YOL147C, strain pex11, active compounds read low 0.99 | S. cerevisiae deletion strains, locus YOR001W, strain rrp6, active compounds read low 1.06 | S. cerevisiae deletion strains, locus YOR061W, strain CKA2, active compounds read low 0.984 | S. cerevisiae deletion strains, locus YOR069W, strain VPS5, active compounds read low 0.992 | S. cerevisiae deletion strains, locus YOR070C, strain gyp1, active compounds read low 0.999 | S. cerevisiae deletion strains, locus YOR080W, strain dia2, active compounds read low 0.985 | S. cerevisiae deletion strains, locus YOR083W, strain WHI5, active compounds read low 0.945 | S. cerevisiae deletion strains, locus YOR106W, strain vam3, active compounds read low 0.947 | S. cerevisiae deletion strains, locus YOR136W, strain idh2, active compounds read low 0.974 | S. cerevisiae deletion strains, locus YOR144C, strain elg1, active compounds read low 0.988 | S. cerevisiae deletion strains, locus YOR184W, strain ser1, active compounds read low 0.979 | S. cerevisiae deletion strains, locus YOR231W, strain MKK1, active compounds read low 1.04 | S. cerevisiae deletion strains, locus YOR265W, strain rbl2, active compounds read low 0.993 | S. cerevisiae deletion strains, locus YOR270C, strain vph1, active compounds read low 0.92 | S. cerevisiae deletion strains, locus YOR290C, strain snf2, active compounds read low 0.973 | S. cerevisiae deletion strains, locus YOR316C, strain cot1, active compounds read low 0.983 | S. cerevisiae deletion strains, locus YPL051W, strain arl3, active compounds read low 1 | S. cerevisiae deletion strains, locus YPL078C, strain atp4, active compounds read low 0.932 | S. cerevisiae deletion strains, locus YPL106C, strain sse1, active compounds read low 1 | S. cerevisiae deletion strains, locus YPL240C, strain hsp82, active compounds read low 0.99 | S. cerevisiae deletion strains, locus YPL241C, strain CIN2, active compounds read low 0.998 | S. cerevisiae deletion strains, locus YPL256C, strain CLN2, active compounds read low 1.04 | S. cerevisiae deletion strains, locus YPR119W, strain clb2, active compounds read low 1 | S. cerevisiae deletion strains, locus YPR141C, strain kar3, active compounds read low 0.984 | S. cerevisiae deletion strains, locus YPR163C, strain tif3, active compounds read low 0.977 | S. cerevisiae deletion strains, locus YPR167C, strain met16, active compounds read low 0.977 | S. cerevisiae deletion strains, strain wtn01, active compounds read low 0.997 | S. cerevisiae strains, strain wild type, active compounds read low 1
